High-throughput results from PubChem BioAssay.
Only some compounds are listed: those with a hit (about 14% of all), similar ones and a draw of the others.
Pf growth 48h: Primary qHTS for delayed death inhibitors of the malarial parasite plastid, 48 hour incubation. P. falciparum luciferase growth in erythrocytes, 48 h. Potency, µM (doses to about 28.7 µM), usual class: inhibitors. actives 5.9% (n = 310,000). AID 504832, 2011
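A one-generation exposure of luciferase-tagged malaria parasites in RPMI 1640/Albumax erythrocyte culture, 37 C and 5% CO2. Inhibition is inferred from decreased luminescence after adding detection reagent.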
HCMV antiviral: qHTS Assay for inhibitors of the human cytomegalovirus (HCMV); HFF cells, HCMV-luciferase reporter, 72 h; stronger effect = lower value; activity change, negative = inhibition, % at 57.5 µM; actives 4.5% (n = 410,000); in the data active = activity change below about -60%; inconclusive = no clear call, values can overlap the other calls; inactive = above about -39%
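Luciferase read-out from HCMV-luciferase-infected HFFs (MOI 1 PFU/cell) 72 h post infection at 37C; compounds added after 16 h cell attachment; activity normalized between buffer-only basal and Salinomycin (10uM) inhibitor controls.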
Sm TGR inh: qHTS Assay for the Inhibitors of Schistosoma Mansoni Peroxiredoxins | Schistosoma mansoni thioredoxin glutathione reductase (TGR), Q962Y6 | purified TGR, DTNB reduction, TNB absorbance 405 nm | AID 485364, 2010 | Potency, µM (doses to about 114 µM), hits mostly inhibitors | actives 3% (n = 360,000); also: nearly all actives have a fitted effect of over 60% in size
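TGR 20 nM + NADPH 100 uM (dispensed conc.), cpd preinc 15 min RT; start with NADPH (500 uM addition) then DTNB (15 mM addition). Kinetic TNB absorbance, 405 nm filter. Four-parameter Hill fit across titration.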
FBPA Giardia inh: qHTS Assay for Inhibitors of Fructose-1,6-bisphosphate Aldolase from Giardia Lamblia; purified Giardia FBPA; Potency, µM (titrated, usually from 59.6 µM), actives largely listed as inhibitors; actives 0.71% (n = 290,000); also: nearly all actives have a fitted effect of over 55% in size
Target sequence (A8B2U2 whole entry, looked up): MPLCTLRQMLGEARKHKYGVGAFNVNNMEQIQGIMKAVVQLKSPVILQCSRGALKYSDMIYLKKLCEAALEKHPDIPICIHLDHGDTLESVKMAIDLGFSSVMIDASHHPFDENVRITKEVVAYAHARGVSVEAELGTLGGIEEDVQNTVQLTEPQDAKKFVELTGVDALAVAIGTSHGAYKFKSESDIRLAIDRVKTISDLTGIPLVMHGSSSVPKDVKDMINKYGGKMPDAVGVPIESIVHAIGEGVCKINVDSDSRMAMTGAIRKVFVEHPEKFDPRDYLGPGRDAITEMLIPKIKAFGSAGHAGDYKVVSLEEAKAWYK
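40 nM FBPA preincubated 10 min at RT with compound (up to 57.5 uM final), then substrate plus GAPDH/TPI/NAD/arsenate coupling and diaphorase/resazurin added. Fluorescence read after 20 min at RT, 525/598 nm.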
Pf growth 96h: Primary qHTS for delayed death inhibitors of the malarial parasite plastid, 96 hour incubation. P. falciparum luciferase reporter growth, 96 h. Potency, µM (series often up to 28.7 µM), most hits filed as inhibitors. actives 6.9% (n = 320,000). AID 504834, 2011
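Readout is luminescence from an integrated firefly luciferase in P. falciparum. Red cells, 2% hematocrit and 0.05% parasitemia final, were cultured with compound through two parasite generations (96 hours) at 37 C, 5% CO2.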
Hits are given with their value; i = inactive; ? = inconclusive; nt = no result shown; [ ] = remark or other dose. Unless noted, calls follow the shape of the dose curve; as a rule, active = well fitted curve in the direction sought with a large enough effect; inconclusive = small, poorly fitted or top-dose-only effect, or another doubt; inactive = no such curve, though single readings can be large; an effect the other way counts as inactive or inconclusive.

SMILES	Pf growth 48h	HCMV antiviral	Sm TGR inh	FBPA Giardia inh	Pf growth 96h
O=S(=O)(c1ccc2c(c1)C(=NO)c1cc(S(=O)(=O)N3CCCCC3)ccc1-2)N1CCCCC1	8.28µM	-101.7	i	i	?
C=CC1CN2CCC1CC2C(OC(C)=O)c1ccnc2ccc(OC)cc12 (stereo not drawn)	0.37µM	i	i	i	0.294µM
COc1ccc(Nc2nccc3c2cc(-c2ccc(C(=O)N(C)C)cc2)n3C)c(OC)c1	nt	i	nt	nt	nt
COc1ccccc1C(=O)Nc1nc(-c2ccc(S(=O)(=O)N3CCOCC3)cc2)cs1	nt	-94.8	i	i	?
O=C(CN1C(=O)c2ccccc2S1(=O)=O)Nc1cc(S(=O)(=O)N2CCCCC2)ccc1Cl	i	i	i	nt	?
CCCCCC(O)(CCN1CCCCC1)c1ccc(OCC)cc1 (stereo not drawn)	?	i	1µM	i	?
O=C1CC(c2nnc(Cc3ccc(F)cc3)o2)CN1c1ccccc1 (stereo not drawn)	nt	i	i	nt	nt
CC1(C(=O)NS(=O)(=O)c2ccccc2)CCN1C(=O)Cc1cccs1 (stereo not drawn)	nt	i	nt	nt	nt
CC(NS(=O)(=O)c1ccc2[nH]c(=O)c(=O)[nH]c2c1)C(=O)O (stereo not drawn)	i	-92.2	i	i	i
COc1cnc(SCC(=O)O)[nH]c1=O	i	i	i	i	i
Cc1cc(=O)n2c(sc3ccccc32)c1C#N	i	-90.5	i	i	i
COc1ccc(-c2nc(C(=O)NCCCN3CCOCC3)cc3c2[nH]c2ccccc23)cc1OC	?	i	i	?	5.22µM
CCOc1cc2c(cc1OCC)C(C(=O)O)C(c1cc(OC)c(OC)c(OC)c1)N(C)C2=O (stereo not drawn)	?	i	i	i	?
CCOC(=O)Cn1cc(/C=N/N2C(=O)C3C4C=CC(C4)C3C2=O)c2ccccc21 (stereo not drawn)	i	i	nt	i	i
CCOc1ccc(C2c3c(-c4ccccc4O)n[nH]c3C(=O)N2Cc2ccncc2)cc1 (stereo not drawn)	nt	i	i	nt	nt
O=c1oc2cc(O)c(Cl)cc2c2ccccc12	i	i	i	i	i
O=C(CCC(=O)c1cccs1)NNC(=O)c1ccc(Cl)cc1	i	i	i	nt	i
COc1ccc(C(O)(CCN2CCCCC2)C2CCCCC2)cc1 (stereo not drawn)	i	?	1.4µM	i	i
CC1CCCC(NC(=O)COC(=O)c2sc3ccccc3c2Cl)C1C (stereo not drawn)	i	i	i	i	i
Cn1cc(C=C2C(=O)Nc3cccnc32)c2ccccc21	nt	nt	nt	i	nt
COC(=O)C1(C)C=CC2(CCCCC2)N1C(=O)c1ccccc1 (stereo not drawn)	nt	nt	nt	i	nt
COC(=O)C1=C(C)N(Cc2ccc(OC)cc2)C(=O)/C1=C\c1ccco1	?	i	12.6µM	i	?
O=C(Cc1ccc(F)cc1)N1CCN=C1SCc1ccc([N+](=O)[O-])cc1	?	-68.2	i	i	?
CCCCCCCCSc1nnc2[nH]c(=O)cc(N)n12	i	i	i	i	i
CC(=O)c1sc(NC(=O)c2ccc(F)c(S(=O)(=O)N3CCOCC3)c2)nc1C	?	i	i	nt	?
SMILES	Pf growth 48h	HCMV antiviral	Sm TGR inh	FBPA Giardia inh	Pf growth 96h
CSCC[C@H](NC(=O)[C@H](CC(C)C)NC(=O)[C@@H]1CCCN1C(=O)[C@H](Cc1ccccc1)NC(=O)[C@H](Cc1ccccc1)NC(=O)[C@H](CCC(N)=O)NC(=O)[C@H](CCC(N)=O)NC(=O)[C@@H]1CCCN1C(=O)[C@H](CCCCN)NC(=O)[C@@H]1CCCN1C(=O)[C@@H](N)CCCN=C(N)N)C(N)=O	nt	nt	nt	i	nt
COc1ccc(-n2cc(CNCCCN3CCCC3=O)c(-c3ccccc3Cl)n2)cc1	?	i	44.7µM	i	?
CSC1=NCCN1C(=O)c1c(F)cccc1Cl	nt	-99.7	i	i	?
O=C(CCC(=O)c1cccs1)NNC(=O)c1ccccc1O	i	i	11.2µM	nt	i
COc1cc(C)nc(OCCNC(=O)COc2ccc(Cl)cc2Cl)n1	i	-60	i	i	i[5.75 µM]
CCOC(=O)[C@]12CCC=C1N(Cc1ccco1)C(=O)[C@H](CC(=O)NCCC(C)C)C2	nt	i	nt	nt	nt
CSC1=NCCN1C(=O)c1cccc(Br)c1	i	i	i	i	i
O=C(Nc1ccccc1N1CCCCC1)c1ncoc1-c1ccc(F)cc1	3.29µM	?	i	i	nt
CCCCCCSc1nnc2[nH]c(=O)cc(N)n12	?	i	i	i	5.22µM
Cc1ccc(-n2c3c(cc(C(=O)NCCCN4CCOCC4)c2=O)C(=O)CC(C)(C)C3)cc1	i	i	i	i	0.828µM
CCN(CC)CCCNC(=O)c1cc(-c2ccc(Cl)c(Cl)c2)on1	10.4µM	i	i	i	i
CCCC(O)(CCN1CCCCC1)c1ccc(OCC)cc1 (stereo not drawn)	nt	i	4µM	i	i
COc1ccccc1OC(C)C(=O)Nc1nc(-c2ccc(S(=O)(=O)N3CCOCC3)cc2)cs1 (stereo not drawn)	?	i	i	i	11.7µM
CCn1c(CNc2ccc(Cl)cc2)nnc1SCC#N	i	i	i	i	2.94µM
Cc1ccc(-c2cc(C(=O)NCCCN3CCOCC3)no2)cc1	?	-67.2	i	i	nt
Fc1ccc(Nc2nc3nonc3nc2Nc2cccc(C(F)(F)F)c2)cc1	nt	-101	i	nt	nt
O=C1c2[nH]nc(-c3ccccc3O)c2C(c2cccc(OCc3ccccc3)c2)N1CCCO (stereo not drawn)	nt	i	i	nt	nt
Cc1cc(C)c(-n2c(C)cc(/C=C3/NC(=O)NC3=O)c2C)c(C)c1	?	?	i	i	5.86µM
CN(C)c1nc(OCCNC(=O)COc2ccc(Cl)cc2Cl)nc(N(C)C)n1	nt	i	i	i	?
Cc1nc2c(Br)cc(Br)cc2c(=O)n1-c1ccccc1NC1OCC(O)C(O)C1O (stereo not drawn)	nt	-77	nt	nt	nt
O=C1CCCc2c1cc(C(=O)NCCCN1CCOCC1)c(=O)n2-c1ccc(Cl)cc1	i	i	i	i	i
CC(C)[C@H]1COC(c2cccc([N+](=O)[O-])c2)=N1	nt	nt	nt	i	nt
CC(C)c1ccc(Cn2ccc3c4c(N)nc(NC5CC5)nc4ccc32)cc1	nt	nt	nt	i	nt
Nc1ccccc1N=Cc1ccc(-c2cccc(Cl)c2)o1	10.4µM	i	?	i	?
Cn1c(=O)oc2cc(S(=O)(=O)NCCC(=O)N3CC=C(c4ccccc4)CC3)ccc21	?	i	?	i	i
Cc1cc(/C=C2/NC(=O)NC2=O)c(C)n1-c1sc2c(c1C#N)CCCC2	?	-72.8	?	i	nt
COc1cc2c(cc1OC)C(C1c3cc4c(cc3CCN1C)OCO4)OC2=O (stereo not drawn)	i	i	i	i	?
